Source: PubChem BioAssay (NCI)
About 83,000 compounds went through this panel and 20% of them were active in at least one assay; those are over-represented in the sample as a whole.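 Single-dose data. Exposure time 48 hours. Values below 10 considered active.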 Calls of active or inactive are those of the source.

Columns and labels:
Assay in all cases: NCI-60 one-dose screen, 48 h (100 = growth as untreated, 0 = no growth, -100 = all killed)
Settings in all cases: 10 µM unless noted
[1] = tested on: HCT-15 colon
[2] = tested on: HT29 colon
[3] = tested on: SNB-75 CNS
[4] = tested on: SNB-19 CNS
[5] = tested on: U251 CNS
[6] = tested on: PC-3 prostate
[7] = tested on: SK-MEL-5 melanoma
[8] = tested on: UACC-62 melanoma
[9] = tested on: LOX IMVI melanoma
[10] = tested on: SK-MEL-28 melanoma

Measured: growth

Cc1ccc(C(C)C)cc1Oc1cccc(-c2c(-c3ccc(C(F)(F)F)cc3)ncn2C2CCNCC2)n1
active: [1] -94.1% | [2] -92.1% | [3] -94.1% | [4] -97.2% | [5] -85.3% | [6] -92% | [7] -98.6% | [8] -94.1% | [9] -75.8% | [10] -80.5%

CN1C(=O)/C(=C/c2ccco2)S/C1=N/c1nccs1
inactive: [1] 93.8% | [2] 103% | [3] 97.4% | [4] 99.4% | [5] 111% | [6] 98.1% | [7] 98.9% | [8] 86.7% | [9] 97.7% | [10] 112%

CCOC(=O)/C(F)=C/C1CC1C1CCN(C(=O)OC(C)(C)C)CC1 (stereo not given)
inactive: [1] 89.2% | [2] 77.9% | [3] 93.9% | [4] 96.5% | [5] 99.8% | [6] 96.3% | [7] 69.3% | [8] 93.6% | [9] 103% | [10] 119%

CN(C)CCCc1ccc(Nc2cnn(C)c(=O)c2Cl)cc1
inactive: [1] 96.6% | [2] 105% | [3] 74.2% | [4] 103% | [5] 105% | [6] 91% | [7] 93.2% | [8] 98.9% | [9] 101% | [10] 111%

O=C(N/N=C/c1ccsc1)c1[nH]c2ccc(Br)cc2c1-c1ccccc1
active: [1] -62.8% | [2] -62.8% | [3] -32.3% | [4] -41.5% | [5] -89.1% | [6] -26.1% | [7] -97.2% | [8] -91.6% | [9] -100% | [10] -87.4%

COc1c(F)ccc(C(=O)Nc2ccc3nc(NC(=O)C4CCCN(S(=O)(=O)c5ccc(C(C)(C)C)cc5)C4)sc3c2)c1F (stereo not given)
inactive: [1] 63.3% | [2] 55.4% | [3] 66.4% | [4] 78.2% | [5] 58.8% | [6] 45.8% | [7] 66.5% | [8] 55.9% | [9] 43.9% | [10] 81.3%

Nc1cc2ccccc2c(=O)n1NC(=O)c1ccc(Br)cc1
inactive: [1] 99.4% | [2] 118% | [3] 58.4% | [4] 84.5% | [5] 96.1% | [6] 95.3% | [7] 88.1% | [8] 80.6% | [9] 84.2% | [10] 88%

O=C(CSc1nc2ccccc2c(=O)[nH]1)NNC(=O)c1ccccc1Cl
inactive: [1] 107% | [2] 109% | [3] 72.6% | [4] 92.4% | [5] 96.3% | [6] 123% | [7] 106% | [8] 110% | [9] 102% | [10] 148%

Nc1nn2c(-c3cc4ccccc4oc3=O)ccnc2c1N=Nc1ccccc1
inactive: [1] 82.5% | [2] 124% | [3] 40% | [6] 82.5% | [7] 67.6% | [8] 92.7% | [9] 34% | [10] 90.2%
active: [4] 4.86% | [5] 6.17%

O=c1ccc(Cn2c(C(F)(F)F)cc3c(Cl)ncnc32)c[nH]1
active: [1] 0.0667% | [7] 6.31% | [9] -61.8%
inactive: [2] 78.1% | [3] 13.1% | [4] 47.4% | [5] 98.5% | [6] 78.4% | [8] 19.3% | [10] 40.8%

Cn1cc(-c2cc(N)n3nc(-c4c[nH]c5ccc(Cl)cc45)cc3n2)c2cccnc21
active: [1] -56.7% | [2] -44.7% | [3] -57.5% | [4] -78.3% | [5] -82% | [6] -51.6% | [7] -97.4% | [8] -86.4% | [9] -93.6% | [10] -93.7%

COc1c(B(O)O)cccc1-c1nc2ccc3cn[nH]c3c2c2c1CCCC2
inactive: [1] 54.9% | [2] 85.8% | [4] 54.9% | [5] 48.1% | [6] 60% | [7] 53.4% | [8] 52.1% | [9] 41.3% | [10] 86.6%
active: [3] -17.7%

COc1ccc(C(=O)c2cc(C(C)=O)c3c(C)cc(C)cn23)cc1
active: [3] 2.27%
inactive: [1] 65.9% | [2] 72.5% | [4] 24.8% | [5] 32.4% | [6] 82.9% | [7] 33.6% | [8] 63.4% | [9] 54.9% | [10] 72.9%

CCCCNc1ccc2c3c(cccc13)C(=O)N(c1cccc(-c3nn(-c4ccccc4)cc3-c3nc4ccccc4s3)c1)C2=O
inactive: [1] 108% | [2] 114% | [3] 92.8% | [4] 106% | [5] 110% | [6] 87.7% | [7] 96.3% | [8] 88.3% | [9] 94.4% | [10] 101%

COc1ccc(NC(=O)Cn2c(/C=C/c3ccc([N+](=O)[O-])cc3)nc3ccccc3c2=O)cc1
inactive: [1] 73.7% | [2] 85.5% | [4] 32.2% | [5] 32.2% | [6] 89.7% | [7] 52.6% | [8] 73.2% | [9] 61.5% | [10] 80.8%
active: [3] -32.7%

COc1cc(/C=C/C(=O)c2cnn(-c3cc(=O)[nH]c4ccc(Cl)cc34)c2C)cc(OC)c1OC
active: [1] -40.2% | [2] -71.9% | [3] -11.4% | [4] -68.9% | [5] -65.7% | [6] -26.9% | [7] -88.9% | [8] -49.1% | [9] -60.8% | [10] -69.2%

Cn1ncc2c(N)nc(Oc3ccccc3-c3ccccc3)nc21
inactive: [1] 10.7% | [2] 14.9% | [4] 33.8% | [5] 32.6% | [6] 58.5% | [8] 26.3% | [9] 34.7% | [10] 53.7%
active: [3] 8.98% | [7] 0.935%
